Assay outcomes from PubChem BioAssay.
PLK1 PBD inh: blocks phosphopeptide binding to human PLK1 polo-box domain; Plk1 PBD binding of FITC phosphopeptide, fluorescence polarization; hit rate 2.8% among 360,000; Potency, µM, hits mostly inhibitors; P53350; further: series mostly up to about 57 µM; nearly all actives have a fitted effect of over 65% in size
HP1b chromo inh: HP1-beta chromodomain-methylated histone interaction inhibition. hit rate 0.56% among 390,000. AID 540317. Potency, µM (doses to about 114 µM), hits mostly inhibitors. P83916. AlphaScreen HP1-beta / biotin-H3K9me3 peptide binding; further: nearly all actives have a fitted effect of over 70% in size
Target sequence (P83916 whole entry, looked up): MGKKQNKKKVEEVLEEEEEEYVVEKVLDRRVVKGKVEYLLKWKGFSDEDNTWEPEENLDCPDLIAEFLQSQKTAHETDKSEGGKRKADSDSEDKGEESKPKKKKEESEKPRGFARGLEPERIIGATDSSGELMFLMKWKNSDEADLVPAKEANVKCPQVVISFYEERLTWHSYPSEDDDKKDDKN
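Compound inhibition of the preformed complex between 50 nM HP1-beta and 50 nM biotinylated H3K9me3 peptide was read by AlphaScreen. Buffer was PBS pH 7.4 with 0.01% Tween-20. Incubations ran 30 min at room temperature, with 10 ug/mL donor/acceptor beads.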
JMJD2A Tudor inh: inhibitors of human JMJD2A Tudor domain; O75164; Potency, µM (top dose mostly 114 µM), most hits filed as inhibitors; AlphaScreen JMJD2A-Tudor / H3K4me3 peptide binding; hit rate 4.4% among 390,000; further: nearly all actives have a fitted effect of over 50% in size
BAZ2B inh: inhibitors of human BAZ2B bromodomain. Q9UIF8. hit rate 4.4% among 360,000. Potency, µM (top dose mostly 114 µM), actives largely listed as inhibitors. AlphaScreen BAZ2B-H3K14Ac peptide displacement. AID 504333; further: nearly all actives have a fitted effect of over 60% in size
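Compounds, titrated to a top concentration of 110 uM, were incubated 30 min at room temperature with preformed BAZ2B/acetyl-K14 H3 peptide complex (50 nM each). Proximity signal was measured by AlphaScreen after 20 min with beads.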
PI5P4Ka inh: inhibitors of human PI5P4K alpha; P48426; PI5P4Kalpha enzyme, ADP-Glo luminescence, 60 min; active compounds read low; max response, %; hit rate 1.2% among 330,000; active means max response of -50% or lower; inconclusive means between -30% and -50%; inactive means -30% or higher; further: value at the top dose of about 77 µM
Target sequence (P48426 whole entry, looked up): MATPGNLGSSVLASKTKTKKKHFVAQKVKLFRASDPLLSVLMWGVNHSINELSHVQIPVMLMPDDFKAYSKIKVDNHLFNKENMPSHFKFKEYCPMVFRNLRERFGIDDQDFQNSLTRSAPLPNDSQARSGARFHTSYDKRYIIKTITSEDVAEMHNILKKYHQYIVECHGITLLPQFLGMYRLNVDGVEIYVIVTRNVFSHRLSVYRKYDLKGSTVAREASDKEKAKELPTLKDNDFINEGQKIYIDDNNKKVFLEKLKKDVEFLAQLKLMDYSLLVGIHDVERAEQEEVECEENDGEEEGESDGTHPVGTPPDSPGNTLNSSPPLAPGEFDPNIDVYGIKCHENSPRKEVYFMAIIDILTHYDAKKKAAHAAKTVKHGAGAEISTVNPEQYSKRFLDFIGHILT
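PI5P4Kalpha ADP-Glo assay; 5 microM ATP final; 60 min RT reaction; HEPES pH 7.4/EGTA/CHAPS, 5% DMSO; controls lacking substrate or enzyme; luminescent end-point.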
G9a inh: blocks human histone lysine methyltransferase G9a | hit rate 8.8% among 350,000 | Potency, µM (series often up to 102 µM), actives largely listed as inhibitors | AID 504332 | G9a H3K9 monomethylation, AlphaScreen, 2 h | Q96KQ7; further: nearly all actives have a fitted effect of over 75% in size
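AlphaScreen read-out: biotin-H3K9 peptide (500 nM) methylation by 20 nM enzyme with 20 uM SAM, 2 h at room temperature after 15 min compound preincubation; anti-monomethyl H3K9 antibody plus donor/acceptor beads, 10 min dark.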
Of the large screens only hits and unclear results are named; the others gave an inactive call. An excerpt weighted towards active compounds, which were near 12% of everything screened. Unless noted, the call rests on the fitted dose curve; in most records, active means well fitted curve in the direction sought with a large enough effect; inconclusive means small, poorly fitted or top-dose-only effect, or another doubt; inactive means no such curve, though single readings can be large; an effect the other way counts as inactive or inconclusive.

COc1ccc(Br)cc1CNc1ccc(S(N)(=O)=O)cc1	none
COc1ccc(-c2cc(OC(=O)c3ccc(Cl)cc3)c3c(C)oc(C)c3c(=O)c2)cc1	JMJD2A Tudor inh inconclusive, BAZ2B inh 39.8µM, G9a inh inconclusive (no result: PLK1 PBD inh, PI5P4Ka inh)
CN(C)c1ccc(CNc2ncc(Br)cc2Br)cc1	JMJD2A Tudor inh 20µM, BAZ2B inh 14µM, G9a inh 40µM
COC(=O)NC(NC(=S)Nc1ccc([N+](=O)[O-])cc1)C(Cl)(Cl)Cl (stereo not drawn)	JMJD2A Tudor inh inconclusive, G9a inh 10µM
O=C1CC(c2nc(-c3ccc(Cl)cc3)no2)CN1c1ccc2c(c1)OCCO2 (stereo not drawn)	none (no result: PLK1 PBD inh, PI5P4Ka inh)
O=C(CN1CCN(Cc2ccccc2Cl)CC1)N/N=C/C=C/c1ccco1	G9a inh inconclusive
CCOC(=O)N1CCC(NC(=O)c2cnn(-c3ccc(C)cc3)c2-n2cccc2)CC1	none (no result: PLK1 PBD inh, PI5P4Ka inh)
C=C(c1ccccc1)c1ccc(N(C)C)cc1	HP1b chromo inh inconclusive, JMJD2A Tudor inh 45µM, BAZ2B inh inconclusive
CN1CC=C2C(C#N)=C(N)C(C#N)(C#N)C(Cc3ccccc3)C2C1 (stereo not drawn)	PLK1 PBD inh inconclusive
Cc1ccc(C)c(Cn2c(=O)n(CCCCC(=O)NCc3ccc4c(c3)OCO4)c(=O)c3ccccc32)c1	none (no result: PLK1 PBD inh, PI5P4Ka inh)
COc1cc(C(=O)C(=O)N2CCN(c3ccccc3)CC2)cc(OC)c1OC	none (no result: HP1b chromo inh, JMJD2A Tudor inh, BAZ2B inh, G9a inh)
CCCCSCc1[nH]c(=O)[nH]c1C(=O)CCCCC(=O)OCC	BAZ2B inh inconclusive, G9a inh inconclusive
CCn1cc(SCC(=O)NCC2CCCO2)c2ccccc21 (stereo not drawn)	PLK1 PBD inh 7.5µM, G9a inh inconclusive
CC(C(=O)Nc1cc(Cl)cc(Cl)c1)N1CCCC1 (stereo not drawn)	none
O=C(C1Cc2ccccc2CN1S(=O)(=O)c1ccc(F)cc1)N1CCOCC1 (stereo not drawn)	none (no result: PI5P4Ka inh)
O=S(=O)(Nc1cccnc1)c1cccc2ccccc12	none (no result: PLK1 PBD inh, BAZ2B inh, PI5P4Ka inh, G9a inh)
COc1ccc(Cl)cc1NC(=O)CN(C)CC(=O)Nc1cc(OC)c(OC)c(OC)c1	none
COc1ccc(S(=O)(=O)NCCOc2cccc3cccnc23)cc1OC	none
N#Cc1c(N2CCCC(O)C2)nc(N)c2c(N)nc3c(c12)CC(=O)N3C12CC3CC(CC(C3)C1)C2 (stereo not drawn)	HP1b chromo inh inconclusive, JMJD2A Tudor inh 56µM, BAZ2B inh inconclusive, G9a inh inconclusive (no result: PI5P4Ka inh)
Cc1cc(C)n(-c2ccc([N+](=O)[O-])cc2-c2nn[nH]n2)n1	BAZ2B inh inconclusive, G9a inh inconclusive
C/C(=N/NC(=O)CNC(=O)c1ccncc1)c1ccc(Cl)cc1	none (no result: G9a inh)
CCNC(=O)c1c(O)c2c([nH]c1=O)CCCC2	PLK1 PBD inh 27µM, G9a inh inconclusive
COC(=O)c1cc(C)nc(Sc2ccccc2N)n1	PLK1 PBD inh 1.7µM, HP1b chromo inh inconclusive, JMJD2A Tudor inh 45µM, PI5P4Ka inh inconclusive, G9a inh 3.5µM
CCN1C(=O)[C@H]2[C@H]3CN=C(SCc4ccc(C#N)cc4)N3[C@@](Cc3ccccc3)(C(=O)OC)[C@H]2C1=O	none (no result: BAZ2B inh, G9a inh)
CN(CC(=O)Nc1cccc(F)c1)C(=O)CC1CC2CCC1C2 (stereo not drawn)	none (no result: G9a inh)
COc1ccc(CC(=O)Nc2cc(Cl)ccc2N2CCCC2)cc1	G9a inh 44.7µM
Cc1cc(C(=O)CNCc2ccco2)c(C)n1-c1ccc(F)cc1	HP1b chromo inh inconclusive, JMJD2A Tudor inh 3.2µM, BAZ2B inh 56µM, G9a inh 22µM (no result: PI5P4Ka inh)
CC(=O)Nc1ccc(S(=O)(=O)Oc2cccc(/C=C3\SC(N)=NC3=O)c2)cc1	PLK1 PBD inh 4.2µM, JMJD2A Tudor inh 25µM, PI5P4Ka inh inconclusive
COc1ccc2c(c1)-c1c(sn(-c3ccccc3)c1=S)C(C)(C)N2	HP1b chromo inh inconclusive, JMJD2A Tudor inh 40µM, BAZ2B inh 8.9µM, G9a inh 28µM
O=C(NCc1cccnc1)c1ccc2sc([C@@H]3O[C@H](CO)[C@H](O)[C@H](O)[C@H]3O)nc2c1	none (no result: HP1b chromo inh, JMJD2A Tudor inh, BAZ2B inh, G9a inh)
O=C(COc1ccccc1/C=C1\SC(=O)NC1=O)Nc1ccccc1	PLK1 PBD inh inconclusive, PI5P4Ka inh inconclusive (no result: BAZ2B inh)
Cn1cnnc1SCC(=O)Nc1sc2c(c1C(N)=O)CCC2	PLK1 PBD inh 27µM, HP1b chromo inh inconclusive, JMJD2A Tudor inh 63µM, BAZ2B inh 50µM, G9a inh inconclusive (no result: PI5P4Ka inh)
Nn1c(SCC(=O)Nc2ccc3c(c2)OCO3)nnc1-c1ccc(Cl)cc1	none (no result: PI5P4Ka inh)
CCOC(=O)N1CCN(C(=O)c2ccc(Cn3c(=S)[nH]c4ccc(Br)cc4c3=O)cc2)CC1	none
CCOc1ccc(CNc2ccc3c(c2)ncn3C(C)(C)C)cc1	JMJD2A Tudor inh inconclusive, BAZ2B inh inconclusive, G9a inh 79.4µM
CCC(C)C(=O)Nc1nnc(-c2cccs2)s1 (stereo not drawn)	PLK1 PBD inh inconclusive, G9a inh 14µM
CC1(C)CC(=O)C(N=Nc2cc(S(=O)(=O)N3CCOCC3)ccc2Cl)=C(O)C1	BAZ2B inh 56µM, G9a inh 50µM
O=C1NC(=O)/C(=C/c2ccccc2OCc2ccccc2)S1	PLK1 PBD inh inconclusive, G9a inh 40µM
O=C(N/N=C/c1cccs1)c1cc(-c2ccc(Cl)s2)[nH]n1	JMJD2A Tudor inh inconclusive, BAZ2B inh inconclusive, G9a inh 50µM
Cc1ccccc1Nc1c(-c2ccc(N3CCOCC3)cc2)nc2cccc(C)n12	HP1b chromo inh inconclusive, JMJD2A Tudor inh 22.4µM, BAZ2B inh inconclusive, G9a inh 14.1µM (no result: PLK1 PBD inh, PI5P4Ka inh)
O=C(COc1ccc2ccccc2c1)N[C@@H](C(=O)O)c1ccc(O)cc1	none
CCCN(CC(=O)Nc1ccccc1OC)C(=O)Cc1ccc2c(c1)CCC2	PLK1 PBD inh 21µM, G9a inh inconclusive
Cn1c(=O)[nH]c2nnc(-c3ccc(Cl)c(Cl)c3)nc2c1=O	JMJD2A Tudor inh inconclusive, BAZ2B inh 89µM, G9a inh inconclusive
CCc1cccc(NC(=O)CCc2nc3sc4c(c3c(=O)[nH]2)CCCC4)c1	JMJD2A Tudor inh inconclusive, BAZ2B inh 70.8µM, PI5P4Ka inh inconclusive
CCN1/C(=C\C=C(C(C)=O)C(C)=O)Sc2ccccc21	BAZ2B inh inconclusive, G9a inh 50µM
Cc1ccc(-c2nc3n(n2)C(c2ccccc2C)C=C(c2ccc(Cl)cc2)N3)cc1 (stereo not drawn)	JMJD2A Tudor inh inconclusive (no result: PLK1 PBD inh, PI5P4Ka inh)
Cn1cnnc1SCc1ccc(C(=O)O)cc1	none
Cc1cc(C)c(S(=O)(=O)Oc2ccccc2[N+](=O)[O-])c(C)c1	none (no result: BAZ2B inh, G9a inh)
CCc1ccc2oc(-c3ccc(OC)cc3)cc(=Nc3c(C)n(C)n(-c4ccccc4)c3=O)c2c1	HP1b chromo inh inconclusive, JMJD2A Tudor inh inconclusive, BAZ2B inh 40µM, G9a inh 25µM
CC1=C/C(=C/N(C)c2ccccc2)C(=O)S1	PLK1 PBD inh 27µM, HP1b chromo inh inconclusive, JMJD2A Tudor inh inconclusive, BAZ2B inh inconclusive, PI5P4Ka inh inconclusive, G9a inh inconclusive
CCOC(=O)c1ccc(-n2c(CCC(=O)O)ccc2-c2ccccc2)cc1O	BAZ2B inh 45µM, G9a inh 18µM (no result: PLK1 PBD inh, PI5P4Ka inh)
CCCCCC(=O)Nc1cc(S(=O)(=O)N2CCOCC2)ccc1N1CCCCC1	G9a inh 50.1µM
